Source: PubChem
Compounds with a hit are over-represented: about 4.6% of the library has one in this group of screens.
tim23-1 inh: growth inhibitors of tim23-1 mutant yeast | S. cerevisiae tim23-1 growth, BacTiter-Glo luminescence, 24 h | inhibition, % at 20 µM | 330,000 compounds, 1.3% hits | AID 463212;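 active means growth inhibition of the mutant yeast at or above 50%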;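 further: temperature-sensitive mutant grown at 25 °C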
PfHsp90 yeast 2: inhibits growth of yeast expressing Plasmodium falciparum Hsp90; S. cerevisiae expressing PfHsp90, BacTiter-Glo ATP, 48 h; yeast lacking PDR1 and PDR3 efflux regulators; inhibition, % at 9.4 µM; 310,000 compounds, 0.32% hits;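 active means every replicate shows inhibition above about 80%, whatever the replicate mean, limit read from the data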
SKKanGAS inh: blocks kanamycin growth of S. pyogenes SKKanGAS strain | inhibition, % at 7.5 µM | AID 1662 | 300,000 compounds, 1.3% hits | BacTiter-Glo, 6 h;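 active means mean replicate score, as percent of positive control median, at least 50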;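 further: strain carries kanamycin resistance gene driven by streptokinase promoter and grows in 40 µg/ml kanamycin; loss of luminescence reflects streptokinase promoter inhibition or plain growth inhibition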
TIM10 inh: TIM10 yeast growth inhibition; S. cerevisiae TIM10 strain growth, BacTiter-Glo luminescence, 24 h; inhibition, % at 10 µM; 330,000 compounds, 1.4% hits;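 active means inhibition of 40% or more at the single tested concentration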;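 further: wild-type TIM10 isogenic control strain grown at permissive 25 °C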
tim10-1 inh: inhibits growth of tim10-1 mutant yeast; S. cerevisiae tim10-1 ts strain growth, BacTiter-Glo, 24 h; inhibition, % at 20 µM; 330,000 compounds, 2.2% hits;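 active means inhibition of at least 40%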;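 further: mutant grown at 25 °C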
NLRP3 yeast inh: inhibitors of NALP3 inflammasome in yeast; 330,000 compounds, 0.39% hits; Yeast reconstituted NLRP3/ASC/caspase-1, beta-gal luminescence, 24 h; inhibition, % at 10 µM;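 active means inhibition of 50% or more; inactive means inhibition below 50%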
Large screens that a line does not name were inactive.

CCCOc1ccc(C(=O)NNC(=S)NC(=O)CC)cc1	SKKanGAS inh 106
CCOC(=O)C1CN(S(=O)(=O)c2ccccc2)c2cc(S(=O)(=O)CC)ccc2O1 (centres undefined)	none
COc1cccc(C(C(=O)NC(C)(C)C)N(Cc2ccc(F)cc2)C(=O)CCC(=O)Nc2cc(C)on2)c1OC (centres undefined)	none
CC(C)(C)c1ccc(OCCCC(=O)NC2=NCCS2)cc1	SKKanGAS inh 62.3
C=CCn1c(SCC2CCCCO2)nc2sc(CC)cc2c1=O (centres undefined)	none
Nc1cccc(Oc2c(F)c(F)c(Oc3cccc(N)c3)c(F)c2F)c1	PfHsp90 yeast 2 85
CC(=O)N(c1ccccc1C)C1CCCC1	none
CCN(CC)S(=O)(=O)c1ccc2[nH]c(=O)cc(C(=O)Nc3cccc(C(C)=O)c3)c2c1	none
COc1ccc(C(=O)OCCCOC(=O)c2ccc(OC)cc2OC)c(OC)c1	none
CCCCCn1c(CNC(=O)c2cccs2)nc2ccccc21	none
C/C(=N\NC(=O)c1ccc(F)cc1)c1ccccn1	SKKanGAS inh 89
O=C(NC(=S)Nc1ccc(Cl)cn1)C(c1ccccc1)c1ccccc1	SKKanGAS inh 77 (no result: PfHsp90 yeast 2)
Nc1ccc2c(c1)OC1(CCCCC1)O2	none (no result: tim23-1 inh, TIM10 inh, tim10-1 inh, NLRP3 yeast inh)
OCC1(CCOc2ccccc2)CCN(C2Cc3ccccc3C2)CC1	none
CCSc1nnc(NC(=O)c2cc(C)nc3ccccc23)s1	none
COc1cccc(/C=N/Nc2ccc([N+](=O)[O-])cn2)c1O	PfHsp90 yeast 2 94.3, SKKanGAS inh 103.9
CN(C)CCn1c2c(c(SCC(=O)Nc3ccc4c(c3)OCCO4)nc1=O)CCCC2	none
COc1ccc(N(C(=O)c2ccncc2)S(=O)(=O)c2ccc(Cl)cc2)cc1	PfHsp90 yeast 2 96.9
O=C1C(NS(=O)(=O)c2cccs2)=C(N2CCN(c3cccc(C(F)(F)F)c3)CC2)C(=O)c2ccccc21	SKKanGAS inh 54.5
COc1cc2c(cc1OC)CN(C(=O)c1ccncc1)CC2	none
CN1CCN(C(c2ccc(C(F)(F)F)cc2)c2ccc3cccnc3c2O)CC1 (centres undefined)	SKKanGAS inh 86.9 (no result: PfHsp90 yeast 2)
Cc1nc(-c2cccc(NS(=O)(=O)c3ccccc3)c2)cs1	none
O=C(NCC1CC1)C1(C(F)(F)F)CC(CCCO)CCCO1 (centres undefined)	none
N#C/C(=C(/O)c1ccc([N+](=O)[O-])o1)c1nc2ccccc2[nH]1	SKKanGAS inh 71.9
COc1ccccc1N1CCN(Cc2nc(N)nc(Nc3ccc(C)c(Cl)c3)n2)CC1	SKKanGAS inh 76.2 (no result: PfHsp90 yeast 2)
CC(=O)Nc1ccc(S(=O)(=O)NCCC(=O)OCC(=O)c2cccc(Br)c2)cc1	none (no result: PfHsp90 yeast 2, SKKanGAS inh)
O=C(O)c1cccc2c1-c1ccc(Cl)cc1C2=O	none (no result: tim23-1 inh, SKKanGAS inh, TIM10 inh, tim10-1 inh, NLRP3 yeast inh)
CCOc1ccccc1C(=O)NCC(=O)NCC(C)(C)N1CCOCC1	none (no result: SKKanGAS inh)
Cc1ccc(C(=O)C(SC(C)(C)C)n2cncn2)cc1 (centres undefined)	PfHsp90 yeast 2 83
CCOC(=O)c1sc(NC(=O)c2c(CC)noc2C)nc1C	none (no result: SKKanGAS inh)
CC(C)Cn1c(-c2ccccc2F)n[nH]c1=S	none (no result: PfHsp90 yeast 2)
CCN(c1ccc(OC)cc1)S(=O)(=O)c1nnc(NC(=O)c2ccccc2Cl)s1	SKKanGAS inh 50.2
O=[N+]([O-])c1ccc(N2CCCCC2)c(Cl)c1N1CCCCC1	SKKanGAS inh 92.7
Cc1cc(C)c2nc(-c3ccccn3)cc(C(=O)Nc3ccc(S(=O)(=O)Nc4onc(C)c4C)cc3)c2c1	SKKanGAS inh 64
CCc1ccc(S(=O)(=O)N(C(=O)c2ccncc2)c2ccc(OC(=O)c3ccncc3)cc2)cc1	PfHsp90 yeast 2 100.9
O=C1c2ccccc2CC1(Cc1ccccc1)Cc1ccccc1	SKKanGAS inh 57
COc1cccc(/C=N/Nc2nc(Nc3ccc([N+](=O)[O-])cc3)nc(N3CCCC3)n2)c1O	SKKanGAS inh 72.9
O=C(Cn1nnc(-c2ccccc2)n1)N/N=C/c1cc([N+](=O)[O-])ccc1O	SKKanGAS inh 101
CN(C)Cc1nc2ccccc2c(=O)n1Cc1nc(-c2cc3ccccc3o2)cs1	SKKanGAS inh 74
COc1ccc(/C=C/C(=O)c2cc(F)ccc2OC(=O)c2ccccc2OC)cc1OC	none (no result: tim23-1 inh, TIM10 inh, tim10-1 inh, NLRP3 yeast inh)
